Among the test systems are DU-145 prostate; K-562 leukemia; MALME-3M melanoma; MDA-MB-231 breast; RXF 393 renal; SF-268 CNS; SF-295 CNS; SF-539 CNS; UACC-257 melanoma; M14 melanoma; HCT-15 colon; HT29 colon; SNB-75 CNS; SNB-19 CNS; U251 CNS; PC-3 prostate; SK-MEL-5 melanoma; UACC-62 melanoma; LOX IMVI melanoma; SK-MEL-28 melanoma.
Common to all, as to test: NCI-60 one-dose screen, 48 h (100 = growth as untreated, 0 = no growth, -100 = all killed)
What all share (conditions): 10 µM

SMILES strings stand for the structures. This is part of a sample that, as a whole, favours compounds with a hit. Of some 83,000 tested, about 20% had one in any assay.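 Interpretation: 100, growth as untreated; towards 0, rising growth inhibition; 0, no net growth; 0 to -100, cell death. Compounds scoring below 10 were considered active.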 Values without a mark were called inactive. Activity calls are given as the source filed them.

As to `COc1cccc(C(=O)NNc2nc(N3CCOCC3)nc(N3CCN(C(c4ccccc4)c4ccccc4)CC3)n2)c1`, the growth is 87.2% in the test with DU-145 prostate; 63.5% in the test on K-562 leukemia; 91.7% in the test on MALME-3M melanoma; 86.3% with MDA-MB-231 breast; 69.4% with RXF 393 renal; 71.5% in the test with SF-268 CNS. Also, the growth was 87.3% in the test with SF-295 CNS; 93.6% with SF-539 CNS; 90.9% with UACC-257 melanoma; 114% in the test with M14 melanoma; 89.2% with HCT-15 colon; 95% with HT29 colon. Besides, the growth in the test with SNB-75 CNS was 71.5%; in the test on SNB-19 CNS it was 86.3%; with U251 CNS, 85.2%; in the test with PC-3 prostate, 55.1%; in the test with SK-MEL-5 melanoma it was 53.3%; in the test on UACC-62 melanoma, 65.8%. Also, the figures for the growth in the test on LOX IMVI melanoma and in the test on SK-MEL-28 melanoma were 83.1% and 93.4%, respectively.
On to `Cc1ccc2c(c1)-c1cc(C)nn1-c1ccc(C#N)cc1O2`, for which the growth is 98.7% in the test with DU-145 prostate; 19.7% in the test on K-562 leukemia; 76.1% in the test with MALME-3M melanoma; 61% in the test with MDA-MB-231 breast; 65% with RXF 393 renal; 74.4% in the test on SF-268 CNS. In addition, the growth in the test on SF-295 CNS is 67.2%; in the test on SF-539 CNS, 69.1%; in the test with UACC-257 melanoma, 78.4%; with M14 melanoma, 40%; in the test with HCT-15 colon it was 38.7%; in the test on HT29 colon, 20%. Also, the growth in the test with SNB-75 CNS is 48.8%; with SNB-19 CNS, 68.6%; with U251 CNS, 46.9%; with PC-3 prostate, 66.2%; in the test with SK-MEL-5 melanoma, 75.9%; in the test with UACC-62 melanoma it was 52.4%. The growth is 49.4% in the test with LOX IMVI melanoma and 70.3% with SK-MEL-28 melanoma.
As to `Nc1cc(O)cc(O)c1`, the growth in the test with DU-145 prostate is 103%; in the test with K-562 leukemia, 99.5%; with MALME-3M melanoma, 97.5%; with MDA-MB-231 breast, 93.9%; in the test with RXF 393 renal it was 120%; with SF-268 CNS it was 100%. In addition, the growth was 94.9% in the test with SF-295 CNS; 92.1% in the test with SF-539 CNS; 108% in the test on UACC-257 melanoma; 100% in the test with M14 melanoma; 97.9% in the test on HCT-15 colon; 95% in the test with HT29 colon. Also, the growth with SNB-75 CNS was 91.8%; in the test with SNB-19 CNS, 96.5%; in the test on U251 CNS it was 104%; with PC-3 prostate it was 96.6%; in the test with SK-MEL-5 melanoma, 109%; in the test on UACC-62 melanoma it was 94.7%. Besides, the results for the growth in the test with LOX IMVI melanoma and with SK-MEL-28 melanoma were 95% and 101%, respectively.
Take `Cc1ccc([P+](Cc2ccccc2)(c2ccccc2)c2ccccc2)cc1`: the growth with DU-145 prostate is 32.3%; in the test on K-562 leukemia, 2.63% (active); in the test with MALME-3M melanoma, -10.8% (active); with MDA-MB-231 breast it was 17.8%; in the test on RXF 393 renal, 45.7%; in the test with SF-268 CNS, 28.4%. In addition, the growth with SF-295 CNS is -6.8% (active); in the test on SF-539 CNS, 23%; in the test with UACC-257 melanoma, -28.6% (active); in the test on M14 melanoma, 3.22% (active); in the test with HCT-15 colon, 87.4%; with HT29 colon, 3.42% (active). Further, the growth in the test on SNB-75 CNS is 6.53% (active); with SNB-19 CNS it was 24.7%; with U251 CNS it was 10.1%; in the test on PC-3 prostate it was 2.37% (active); in the test on SK-MEL-5 melanoma it was -43% (active); in the test on UACC-62 melanoma, 1.54% (active). Moreover, the growth in the test with LOX IMVI melanoma is 16.8%; with SK-MEL-28 melanoma it was 24.4%.
On to `O=C(Nc1cccc(F)c1)Nc1cccc(Cl)c1`, for which the growth with DU-145 prostate was 65.8%; with K-562 leukemia it was 10.9%; in the test on MALME-3M melanoma, 84.6%; with MDA-MB-231 breast, 80.7%; with RXF 393 renal it was 104%; in the test with SF-268 CNS, 80.4%. Moreover, the growth is 92.7% with SF-295 CNS; 105% in the test on SF-539 CNS; 87.7% in the test with UACC-257 melanoma; 100% with M14 melanoma; 82.9% with HCT-15 colon; 90.9% in the test on HT29 colon. Besides, the growth was 89.1% in the test on SNB-75 CNS; 99.9% in the test with SNB-19 CNS; 90.5% in the test with U251 CNS; 65.5% with PC-3 prostate; 91.5% with SK-MEL-5 melanoma; 77.1% in the test on UACC-62 melanoma. The values for the growth with LOX IMVI melanoma and with SK-MEL-28 melanoma were 106% and 98.9%, respectively.
On to `COc1ccc(C(=O)/C=C/c2cc(-c3ccc(OC)c(OC)c3)n[nH]2)cc1OC`, for which the growth in the test with DU-145 prostate is -25.8% (active); in the test on K-562 leukemia, 5.44% (active); with MALME-3M melanoma it was -47.5% (active); in the test on MDA-MB-231 breast, -18.7% (active); in the test on RXF 393 renal, -79.3% (active); in the test with SF-268 CNS it was -28% (active). Moreover, the growth with SF-295 CNS is 18%; with SF-539 CNS it was -99.3% (active); with UACC-257 melanoma, 11.7%; in the test on M14 melanoma, 18.1%; in the test on HCT-15 colon, -68.1% (active); in the test on HT29 colon, -61.1% (active). Also, the growth was -0.863% (active) in the test on SNB-75 CNS; 2.04% (active) in the test with SNB-19 CNS; -94.5% (active) in the test on U251 CNS; -36.2% (active) in the test on PC-3 prostate; 4.15% (active) in the test on SK-MEL-5 melanoma; 16.3% in the test with UACC-62 melanoma. The growth in the test on LOX IMVI melanoma was -86.8% (active); in the test with SK-MEL-28 melanoma it was -65.5% (active).
Consider `O=C(COCc1c(-c2ccccc2)no[n+]1[O-])Nc1nc(-c2ccc(Cl)cc2)cs1`, for which the growth in the test with DU-145 prostate was 109%; in the test with K-562 leukemia it was 108%; in the test with MALME-3M melanoma, 97.8%; in the test with MDA-MB-231 breast, 99.9%; in the test with RXF 393 renal it was 112%; in the test with SF-268 CNS, 97.9%. In addition, the growth is 101% with SF-295 CNS; 109% in the test on SF-539 CNS; 96.5% in the test with UACC-257 melanoma; 108% in the test on M14 melanoma; 103% in the test on HCT-15 colon; 105% in the test on HT29 colon. In addition, the growth is 98.6% in the test on SNB-75 CNS; 107% in the test with SNB-19 CNS; 103% in the test on U251 CNS; 95.7% in the test on PC-3 prostate; 95.6% in the test with SK-MEL-5 melanoma; 99.6% in the test on UACC-62 melanoma. The growth was 95.8% in the test with LOX IMVI melanoma and 111% in the test on SK-MEL-28 melanoma.
With `CCc1ccc(Nc2cc(C)nc3nc(C)nn23)cc1`, the growth in the test on DU-145 prostate is 29.5%; with K-562 leukemia it was -24.3% (active); in the test with MALME-3M melanoma, -90.2% (active); in the test on MDA-MB-231 breast, -58.3% (active); in the test on RXF 393 renal, -66.5% (active); with SF-268 CNS, 37.8%. Also, the growth is 33.1% with SF-295 CNS; 0.337% (active) with SF-539 CNS; -84.8% (active) in the test with UACC-257 melanoma; -93.6% (active) in the test on M14 melanoma; -3.95% (active) in the test with HCT-15 colon; -76.3% (active) in the test with HT29 colon. Further, the growth in the test with SNB-75 CNS is 29.6%; with SNB-19 CNS, 15.4%; in the test on U251 CNS it was -98.9% (active); with PC-3 prostate, 1.4% (active); in the test with SK-MEL-5 melanoma, -97.8% (active); with UACC-62 melanoma it was -99.1% (active). For the same molecule, the growth in the test with LOX IMVI melanoma was -98.2% (active); in the test with SK-MEL-28 melanoma it was -98% (active).
